Measurements from PubChem BioAssay (NCATS).
Results filed as inconclusive are left out. Values without a mark were called inactive. Active and inactive are the calls of the source. Calls follow the shape of the dose curve; as a rule, active = well fitted inhibition curve with a large enough effect; inconclusive = small, poorly fitted or top-dose-only effect; inactive = flat fitted curve, though single readings scatter.

system: TAB109; experiment: qHTS profiling for inhibitors of Plasmodium falciparum proliferation (AID 504749); also: nearly all actives have a fitted effect of over 60% in size;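 as to activity, negative = inhibition: 0% = DMSO vehicle and full inhibition = artemisinin control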; conditions: P. falciparum in erythrocytes, SYBR Green DNA, 72 h; series mostly up to 28.7 µM; activity, negative = inhibition: at the top concentration
How it was run: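 Quantitative HTS: compounds pinned into medium, infected erythrocytes added (0.3% parasitemia, 2.5% hematocrit), 72 h culture at 37 C under 5% CO2. Saponin/Triton lysis with SYBR Green I, overnight RT, then fluorescence read.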
Potency is read from the fitted curve at half-maximal effect.

SMILES	activity, negative = inhibition	Potency
O=C(O)CCCCC(=O)O	-7.74%	–
CCOC(=O)n1ccn(C)c1=S	4.79% [at 12.8 µM]	–
COc1cc(NS(C)(=O)=O)ccc1Nc1c2ccccc2nc2ccccc12	–	3.16 µM (active)
C[C@]12CC[C@@H]3c4ccc(O)cc4CC[C@H]3[C@@H]1CC[C@@H]2O	-12.8%	–
NCCC(O)(P(=O)(O)O)P(=O)(O)O	11.6%	–
CCN1CCC[C@H]1CNC(=O)c1c(OC)ccc(Br)c1OC	-27.5%	–
CCN1CCN(c2cc3c(cc2F)c(=O)c(C(=O)O)cn3C2CC2)CC1	-13.9%	–
CN1C2CCC1CC(OC(=O)c1c[nH]c3ccccc13)C2 (stereo not given)	16.2%	–
CO/N=C1\CN(c2nc3c(cc2F)c(=O)c(C(=O)O)cn3C2CC2)CC1CN (stereo not given)	–	5.01 µM (active)
Oc1c(Cl)cc(Cl)cc1Sc1cc(Cl)cc(Cl)c1O	1.21%	–
CC(=O)Oc1ccc(C(=C2CCCCC2)c2ccc(OC(C)=O)cc2)cc1	-0.0792%	–
CC(=O)OCC(=O)NCCCOc1cccc(CN2CCCCC2)c1	5.71%	–
CC(C)NC[C@@H](O)COc1cccc2ccccc12	–	12.6 µM (active)
CCN(CC)C(=O)N1CCN(C)CC1	5.5% [at 12.8 µM]	–
Nc1ccc(/C=C/c2ccc(N)cc2S(=O)(=O)O)c(S(=O)(=O)O)c1	13.4%	–
CCN1CCCC1=O	4.23%	–
Cc1c(F)c(N2CCNC(C)C2)cc2c1c(=O)c(C(=O)O)cn2C1CC1 (stereo not given)	-23.6%	–
CC(C)(Oc1ccc(Cl)cc1)C(=O)O	3.86%	–
CCCCC1=NC2(CCCC2)C(=O)N1Cc1ccc(-c2ccccc2-c2nn[nH]n2)cc1	-8.3%	–
CCCCCCCCCCCCCCCCOP(=O)([O-])OCC[N+](C)(C)C	-3.35%	–
